DT40 TDP1 CPT: DT40-hTDP1 cell growth loss with CPT. hit rate 12% among 420,000. chicken DT40 Tdp1-/-;hTDP1 cells + 20 nM CPT, ATP luminescence, 48 h. Potency, µM (doses to about 46.2 µM), hits mostly inhibitors; further: nearly all actives have a fitted effect of over 55% in size
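Cell growth measured by CellTiter-Glo luminescence after a minimum 48 h, 37 C compound exposure with 20 nM CPT in Tdp1-knockout DT40 cells stably expressing hTDP1, seeded 400/well; qHTS titration format.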
TDP1 inh: TDP1 (human) enzyme inhibition | Q9NUW8 | recombinant TDP1, AlphaScreen DNA substrate cleavage | Potency, µM (series often up to 130 µM), most hits filed as inhibitors | hit rate 0.28% among 350,000; further: nearly all actives have a fitted effect of over 40% in size
Target sequence (Q9NUW8 whole entry, looked up): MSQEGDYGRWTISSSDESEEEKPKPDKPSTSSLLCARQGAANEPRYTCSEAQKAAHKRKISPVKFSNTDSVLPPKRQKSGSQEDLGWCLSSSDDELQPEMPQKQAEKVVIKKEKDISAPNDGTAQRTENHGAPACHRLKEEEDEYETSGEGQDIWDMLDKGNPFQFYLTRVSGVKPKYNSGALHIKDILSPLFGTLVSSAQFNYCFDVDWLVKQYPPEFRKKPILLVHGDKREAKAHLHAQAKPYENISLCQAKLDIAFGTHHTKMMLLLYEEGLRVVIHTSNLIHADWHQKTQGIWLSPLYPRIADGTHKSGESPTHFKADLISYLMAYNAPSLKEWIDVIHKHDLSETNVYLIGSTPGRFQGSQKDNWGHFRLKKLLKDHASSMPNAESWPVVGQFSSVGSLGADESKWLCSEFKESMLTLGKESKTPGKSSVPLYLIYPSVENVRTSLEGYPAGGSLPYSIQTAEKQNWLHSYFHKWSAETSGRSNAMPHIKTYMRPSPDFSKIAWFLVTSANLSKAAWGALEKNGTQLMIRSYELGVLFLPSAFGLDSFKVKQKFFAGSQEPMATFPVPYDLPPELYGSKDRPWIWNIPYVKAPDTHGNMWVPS
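Recombinant E. coli-expressed Tdp1 (1 nM) preincubated with compound 15 min at RT, then 5'-biotin/3'-phosphotyrosine-FITC DNA substrate (15 nM) added for 5 min. AlphaScreen beads (10 ug/ml) added, 10 min RT; tyrosine-FITC cleavage read as signal loss.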
ClpP mod: qHTS Assay for Activators of ClpP | purified B. subtilis ClpP, FRET peptide cleavage, 20 min | hit rate 1.9% among 340,000 | Potency, µM (titrated, usually from 57.5 µM) | ATP-dependent Clp protease proteolytic subunit (Bacillus subtilis (strain 168)), P80244; active means well fitted falling curve with a large enough effect; inconclusive means small, poorly fitted or top-dose-only effect; inactive means no such curve, though single readings can be large or run the other way; further: the source files actives as falling curves though it sought activators and does not explain the sign; nearly all actives have a fitted effect of over 65% in size
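Purified B. subtilis ClpP, 10 microg/mL final in Tris/HCl pH8 with KCl, BSA, glycerol and Tween-20, cleaved an Abz/nitrotyrosine-quenched decapeptide. Fluorescence (ex 320, em 430) was read at 0 and 20 min at room temperature. Delta was normalized to 5.8 microM ADEP and DMSO/no-enzyme controls.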
TDP1 cell noCPT: qHTS for Inhibitors of human tyrosyl-DNA phosphodiesterase 1 (TDP1): qHTS in cells in absence of CPT; DT40 Tdp1-/- hTDP1 cells, no CPT, ATP luminescence, 48 h; Potency, µM (doses to about 46.2 µM), hits mostly inhibitors; hit rate 15% among 420,000; AID 686978, 2013; further: nearly all actives have a fitted effect of over 55% in size
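Compound effects on proliferation are scored in DT40 Tdp1-/-;hTDP1 cells in the absence of CPT. ATP levels (CellTiter-Glo luminescence) are recorded after a ≥48 hr, 37 °C incubation.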
A number is an active result; - = inactive; ? = inconclusive; . = not tested or not shown; [ ] = remark or other dose. Hits are enriched below; roughly 17% of the tested compounds scored in any of these assays. Unless noted, the call rests on the fitted dose curve; in most records, active means well fitted curve in the direction sought with a large enough effect; inconclusive means small, poorly fitted or top-dose-only effect, or another doubt; inactive means no such curve, though single readings can be large; an effect the other way counts as inactive or inconclusive.

SMILES	DT40 TDP1 CPT	TDP1 inh	ClpP mod	TDP1 cell noCPT
CCCCCCCCCC(=O)O[C@H]1CC[C@H]2[C@@H]3CCC4=CC(=O)CC[C@@H]4[C@H]3CC[C@]12C	-	-	.	-
C=CCn1c(O)c(C(CC)=NCc2ccc3c(c2)OCO3)c(=O)[nH]c1=O	?	-	.	?
CCN(CC)C(=O)N[C@@H]1C=C2c3cccc4[nH]cc(c34)C[C@@H]2N(C)C1	21.1µM	.	.	9.44µM
CCCCCCOc1ccc(CN2CCN(CCO)CC2)cc1	16.4µM	-	-	20.6µM
C=C1CC[C@H](O)C/C1=C/C=C1\CCC[C@]2(C)[C@H]1CC[C@H]2[C@@H](C)CCCC(C)C	.	-[21 µM]	.	.
Cn1c(=O)c2c(-c3ccccc3)n3c(c2n(C)c1=O)C(c1cc(Cl)ccc1O)Nc1ccccc1-3 (configuration not stated)	9.2µM	-	-	15µM
COc1ccc(C2=C(C(C)=O)Sc3nnc(-c4ccc(C)cc4)n3N2C(C)=O)cc1OC	2.91µM	-	-	4.61µM
c1ccc(-c2nc(N3CCOCC3)s[n+]2-c2ccccc2)cc1	15µM	-	-	?
Cc1c2cnn(CC(=O)N3CCC4(CC3)OCCO4)c(=O)c2c(C)n1Cc1ccccc1	-	-	-	?
COC(=O)C1=C(c2ccc(OCc3ccccc3)cc2)C[C@@H]2CC[C@H]1N2C(=O)NCc1ccc(OC)cc1	7.31µM	.	-	6.51µM
CN(C)C(CSC(N)=O)CSC(N)=O	.	-	.	.
COC(=O)C1=C(c2cccc(OCc3ccccc3)c2)C[C@@H]2CC[C@H]1N2C(=O)NCc1cc(C)oc1C(F)(F)F	23.1µM	-	-	?
C[C@@]12CCC(Cl)C[C@H]1CCC1C2CC[C@]2(C)C(=O)CCC12 (some centres not stated)	-	-	.	-
COc1cc(CC(=O)N2C[C@H]3C[C@@H](C2)c2cccc(=O)n2C3)cc(OC)c1OC	-	-	-	-
O=C1NC2CCCCN2C12CCN(CCCN1c3ccccc3CCc3ccc(Cl)cc31)CC2 (configuration not stated)	?	.	.	23.7µM
Cc1cccc(C)c1-n1nnnc1C(c1cccs1)N1CCC(n2c(=O)[nH]c3ccccc32)CC1 (configuration not stated)	?	.	-	21µM
CCCSc1cc(OC)c(CCN)cc1OC	1.84µM	.	.	2.91µM
O=C1c2cccc3cccc(c23)C(=O)N1CCN1CCN(C(=S)Nc2ccccc2)CC1	?	-	-	?
Cc1cc(C(C)(C)C)cc(C)c1CC1=NCCN1	?	-	-	?
O=C(Oc1ccccc1)N1CCC2(CC1)CCN(C(c1ccccc1)c1ccccc1)CC2	-	.	.	-
Cc1nc2ccc(Nc3nc4cc(S(=O)(=O)N5CCOCC5)ccc4o3)cc2s1	16.4µM	-	-	18.4µM
CC(C)(C)c1o[nH]c(=O)c1C[C@H](N)C(=O)O	-	-	.	-
CCOC(=O)N1CCN(C(=O)Cn2ncc3c4ccccc4n(Cc4ccc(F)cc4)c3c2=O)CC1	1.64µM	-	-	1.84µM
C/C(=C\c1csc(C)n1)[C@@H]1C[C@@H]2O[C@]2(C)CCC[C@H](C)[C@H](O)[C@@H](C)C(=O)C(C)(C)[C@@H](O)CC(=O)O1	0.0012µM	.	.	0.0013µM
COc1ccc(OC)c(N2C(=O)/C(=C/c3ccco3)C(=O)NC2=S)c1	-	.	-	-
SMILES	DT40 TDP1 CPT	TDP1 inh	ClpP mod	TDP1 cell noCPT
Cc1ccc2nc(N3CCN(C)CC3)[nH]c2c1	-	-	-	-
Cc1cc2oc(=O)cc(-c3ccccc3)c2c(C)c1-c1ccc(CO)cc1	18.4µM	-	-	18.4µM
CN1[C@@H](C[C@@H](O)c2ccccc2)CCC[C@@H]1C[C@H](O)c1ccccc1	.	-[21 µM]	.	.
CNC[C@H](O)c1ccc(O)c(OC)c1	.	-[21 µM]	.	.
COc1cc(CCN)ccc1O	-	-	-	-
CCOc1ccc(N2C(=O)NC(=O)/C(=C\c3ccc(N4CCCCC4)o3)C2=O)cc1	-	-	-	-
CC(NC(=O)c1cc(F)ccc1F)c1nnc2n1CCN(Cc1ccc(-c3ccccc3)cc1)CC2 (configuration not stated)	-[9.04 µM]	.	.	?
C[C@@H]1CC2C3CC=C4C[C@@H](O)CC[C@]4(C)C3CC[C@]2(C)[C@H]1O (some centres not stated)	-	-	.	?
C=CC[N+]1(C)CCC23c4c5ccc(O)c4O[C@H]2C(=O)CC[C@@]3(O)C1C5 (some centres not stated)	.	-	.	.
Cc1cccc(C)c1-n1nnnc1C(C1CC1)N1CCC(n2c(=O)[nH]c3ccccc32)CC1 (configuration not stated)	?	.	-	?
CC1=C2C[C@H]3[C@@H](CC=C4C[C@@H](O)CC[C@@]43C)[C@@H]2CC[C@]12O[C@@H]1C[C@H](C)CN[C@H]1C2C (some centres not stated)	.	-	.	.
Cc1ccsc1/C=C1\C(=O)NC(=S)N(C)C1=O	5.8µM	-	-	3.26µM
O=C(c1ccco1)N1CCC2(CC1)CN(Cc1ccncc1)C2	-	.	.	-
CCc1ccc(N2C(=O)NC(=O)/C(=C\c3cccn3CCOc3ccc(C(C)C)cc3)C2=O)cc1	21µM	-	-	16µM
O=C1CC=C2C3CC4N(CCC45c4cc(O)c(O)cc4N1C25)CC3=CCBr (configuration not stated)	?	.	35µM	?
Cc1ccc(Cl)cc1NC(=O)N(Cc1ccc2c(c1)OCO2)C1CCN(Cc2ccccc2)CC1	?	-	-	13µM
CN1CCN(c2cc(N3CCCCCC3)c(F)cc2[N+](=O)[O-])CC1	?	-	-	29µM
CCN(CC)CCN1C(=O)CN=C(c2ccccc2F)c2cc(Cl)ccc21	?	-	.	26.6µM
Cc1ccccc1-c1nc(CN2C(=O)CN=C(c3ccccc3)c3ccccc32)c(C)o1	?	-	-	-
COc1cc2c(c(OC)c1OC)-c1ccc(OC)c(=O)cc1C(NC(C)=O)CC2 (configuration not stated)	0.0184µM	-	-	0.0092µM
COc1ccc(NC(=O)CSc2nc(-c3cccs3)cc(C(F)(F)F)n2)cc1Cl	16.4µM	-	-	23.1µM
CCN1C[C@]2(COC(=O)c3ccccc3N3C(=O)CC(C)C3=O)CC[C@H](OC)[C@@]34C5C[C@@H]6[C@@H](OC)C[C@@](O)(C5[C@H]6OC)[C@](O)([C@@H](OC)C23)[C@@H]14 (some centres not stated)	-	-	.	-
COc1ccc(-n2nnnc2C(CCSC)N2CCC3(CC2)C(=O)NCN3c2ccccc2)cc1 (configuration not stated)	?	.	-	?
COC(=O)C1=C(c2ccc(Cl)c(C(F)(F)F)c2)C[C@@H]2CC[C@H]1N2C(=O)NC1CCCCC1	13µM	-	-	21µM
CCCCCNC(=O)C(c1ccncc1)n1c(=O)c(-c2cc3ccccc3[nH]2)nc2ccccc21 (configuration not stated)	16.4µM	.	-	?
COC(=O)C1=C(c2ccc(OC(F)(F)F)cc2)C[C@@H]2CC[C@H]1N2C(=O)NC(C)C	16µM	-	-	21µM
CC(=O)c1cccc(OCC(O)CN2CC=C(c3ccccc3)CC2)c1 (configuration not stated)	?	-	-	16.4µM

Compound activity deposited in PubChem by National Center for Advancing Translational Sciences (NCATS).
